In PubChem BioAssay:
For some assays here: Measured potencies and affinities stand elsewhere. Calls of active or inactive are those of the source. How the calls were made is not given here.

Target: Plasmodium falciparum protein kinase 6 (PK6, PF3D7_1337100) (UniProt Q8IDW1)
Assay: PfPK6 kinase inhibitors, biochemical, TCAMS library (AID 1159586)
Settings: recombinant PfPK6, Kinase-Glo ATP depletion luminescence

Chain of Plasmodium falciparum protein kinase 6 (PK6, PF3D7_1337100) (Q8IDW1 1-305): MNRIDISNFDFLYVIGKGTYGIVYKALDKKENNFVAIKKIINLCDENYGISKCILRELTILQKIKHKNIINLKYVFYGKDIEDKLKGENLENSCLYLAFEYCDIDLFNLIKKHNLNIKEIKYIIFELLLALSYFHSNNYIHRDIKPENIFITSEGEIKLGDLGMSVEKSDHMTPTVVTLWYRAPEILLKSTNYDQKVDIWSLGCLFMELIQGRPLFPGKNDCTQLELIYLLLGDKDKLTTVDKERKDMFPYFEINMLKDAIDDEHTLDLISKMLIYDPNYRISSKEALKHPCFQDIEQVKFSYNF

outcome, inactive:
Cc1cccc2[nH]c(-c3cccc(-c4cccc(CN5CCN(c6ccc(C#N)cn6)CC5)c4)c3)nc12
C[C@H](Cc1ccc(OCCCCCCOc2ccc(C[C@@H](C)NC[C@H](O)c3cccc(Cl)c3)cc2)cc1)NC[C@H](O)c1cccc(Cl)c1
COc1ccc(-n2ccnc2SCC(=O)Nc2cc(Cl)ccc2OC)c(OC)c1
COc1ccccc1C1CCN(CCCCNC(=O)c2ccc(NC(=O)c3ccc(Cl)cc3)cc2)CC1
COc1ccccc1CNc1ncc(-c2ccsc2)c(-c2nccs2)n1
COc1ccc2c(NN=Cc3ccc(N(C)C)cc3)ccnc2c1
NC1CCCN(Cc2cccc(-c3ccc(-c4nc5ccccc5[nH]4)s3)c2)C1 (stereo not given)
COc1cc2c(cc1C(F)(F)F)N(C(=O)Nc1cc(OC(F)(F)F)cc(-c3cccnc3)c1)CC2
O=C(Cc1cnc[nH]1)Nc1ccc(-c2cccc(-c3nc4ccc(C(F)(F)F)cc4[nH]3)c2)cc1
CCCOc1ccc(CCCON2C(N)=NC(N)=NC2(C)C)cc1
CC(C)(C)NCCN(Cc1ccc(-c2ccc(C(F)(F)F)cc2)cc1)C(=O)Cn1c(CCc2cccc(F)c2F)nc(=O)c2ccccc21
CC1(C)N=C(N)N=C(N)N1OCCNCc1ccc(Cl)cc1
Cc1ccc(C2=NNC3(S2)C(=O)Nc2ccc(C)cc23)cc1 (stereo not given)
CCc1ccc(N2C(=O)C3C(Cc4ccc(OC(C)(C)C)cc4)NC4(C(=O)N(Cc5ccccc5)c5ccc(F)cc54)C3C2=O)cc1 (stereo not given)
CCNc1cc(C(=O)N[C@@H](Cc2ccc(Cl)cc2)[C@H](O)CNC2CCCCC2)cc(N2CCCCS2(=O)=O)c1
CC(C)[C@H](NC(=O)NC1CCC(CCN2[C@@H]3CC[C@H]2CC(OC(=O)C(CO)c2ccccc2)C3)CC1)C(O)(c1ccccc1)c1ccccc1 (stereo not given in full)
CC(C)N1CCC(N(Cc2ccc(-c3ccc(C(F)(F)F)cc3)cc2)C(=O)Cn2c(CCc3cccc(F)c3F)cc(=O)c3c2CCC3)CC1
c1ccc(Nc2nc(-c3ccccn3)cs2)nc1
CCOC(=O)NC1=NC(C)(C)N(OCc2ccc(Cl)c(Cl)c2)C(N)=N1
CCn1c(SCC(=O)Nc2cc(C(F)(F)F)ccc2Cl)nc2ccccc2c1=O
COc1cc(NC(=O)/C=C/c2cccc3ccoc23)ccc1OCCN(C(C)C)C(C)C
COc1ccc(OCCCN2CCN(CC(c3ccc(F)cc3)N3CCN(C(C)C)CC3)CC2)c2ccccc12 (stereo not given)
Cc1cccc(Nc2nccc(NCC(O)c3cccc(C(F)(F)F)c3)n2)c1 (stereo not given)
Cc1cccc2[nH]c(-c3ccc(-c4ccc(NC(=O)C(=O)c5cccn5C)cc4)cc3)nc12
CC(C)NCc1ccc(-c2cccc(-c3nc4ccccc4[nH]3)c2)cc1
Cc1cccc2[nH]c(-c3ccc(-c4cccc(CN5CCN(c6ccncc6)CC5)c4)cc3)nc12
CC(C)CN1CCCN(Cc2cccc(NC(=O)c3cc4ccccc4s3)c2)CC1
Cc1cc(NCCCCCCN)nc(Nc2ccc(Cl)cc2)n1
CCCCCCCN1CC[C@@H](CCCc2ccnc3ccc(OCCCCN=C(N)NO)cc23)[C@@H](CC)C1
COc1cc(CCN(C)Cc2ccc(OC)c(OC)c2)ccc1NC(=O)c1cccc2c(=O)c3cccc(F)c3[nH]c12
COc1ccc2nccc([C@@H](O)CN3CCC(NC[C@H](Cc4ccccc4)NC(=O)OC(C)(C)C)CC3)c2c1
CC(=O)NCCNc1nccc(N2CCc3ncnc(Nc4ccc(OCc5cccc(F)c5)c(Cl)c4)c3C2)n1
Cc1cc(N)c2cc(NC(=O)CCC(=O)Nc3ccc4nc(C)cc(N)c4c3)ccc2n1
COc1cc(CNCCC(C)C)ccc1OCc1cccc(COc2ccc(CNCCC(C)C)cc2OC)c1
O=C(/C=C/c1ccc(Cl)c(Cl)c1)NCCCCCCN1CCCN(C(=O)Nc2ccc(C(F)(F)F)cc2)CC1
CN1CCN(CCCN(Cc2ccc(-c3ccc(CNCc4ccc5c(c4)OCO5)cc3)cc2)C(=O)Nc2ccccc2)CC1
O=[N+]([O-])c1cccc(Nc2nccc(-c3cnn4ncccc34)n2)c1
COc1ccc(C(=O)N[C@@H](CC(C)C)C(=O)N[C@H](/C=N/NC(=O)c2ccccc2)CCc2ccccc2)cc1OCCN1CCOCC1
CC(C)CCNCc1c(O)ccc2ccccc12
Cc1ccc(/C=C/C(=O)N2CCC(CCN3CCC(c4c[nH]c5ccccc45)CC3)CC2)cc1C

Target: Protein kinase 7 (PK7), Plasmodium falciparum 3D7 (PF3D7_0213400) (UniProt Q7YTF7)
Assay: inhibition of Plasmodium PK7 catalytic activity – biochemical, TCAMS antimalarial set, Kinase-Glo luminescence (AID 1159587)
Settings: recombinant PfPK7, Kinase-Glo ATP depletion luminescence

Chain of Protein kinase 7 (PK7), Plasmodium falciparum 3D7 (PF3D7_0213400) (Q7YTF7 1-343): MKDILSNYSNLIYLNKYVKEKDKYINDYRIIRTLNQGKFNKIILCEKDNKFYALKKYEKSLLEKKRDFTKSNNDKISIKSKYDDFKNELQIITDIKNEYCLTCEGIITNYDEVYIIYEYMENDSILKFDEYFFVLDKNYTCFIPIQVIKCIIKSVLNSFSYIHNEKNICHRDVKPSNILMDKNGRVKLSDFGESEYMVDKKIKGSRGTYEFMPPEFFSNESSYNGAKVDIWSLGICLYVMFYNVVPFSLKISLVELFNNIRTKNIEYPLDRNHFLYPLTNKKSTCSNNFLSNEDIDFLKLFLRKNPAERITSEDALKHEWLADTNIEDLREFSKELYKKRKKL

outcome, inactive:
Cc1cccc2[nH]c(-c3cccc(-c4cccc(CN5CCN(c6ccc(C#N)cn6)CC5)c4)c3)nc12
C[C@H](Cc1ccc(OCCCCCCOc2ccc(C[C@@H](C)NC[C@H](O)c3cccc(Cl)c3)cc2)cc1)NC[C@H](O)c1cccc(Cl)c1
COc1ccc(-n2ccnc2SCC(=O)Nc2cc(Cl)ccc2OC)c(OC)c1
COc1ccccc1C1CCN(CCCCNC(=O)c2ccc(NC(=O)c3ccc(Cl)cc3)cc2)CC1
COc1ccccc1CNc1ncc(-c2ccsc2)c(-c2nccs2)n1
COc1ccc2c(NN=Cc3ccc(N(C)C)cc3)ccnc2c1
NC1CCCN(Cc2cccc(-c3ccc(-c4nc5ccccc5[nH]4)s3)c2)C1 (stereo not given)
COc1cc2c(cc1C(F)(F)F)N(C(=O)Nc1cc(OC(F)(F)F)cc(-c3cccnc3)c1)CC2
O=C(Cc1cnc[nH]1)Nc1ccc(-c2cccc(-c3nc4ccc(C(F)(F)F)cc4[nH]3)c2)cc1
CCCOc1ccc(CCCON2C(N)=NC(N)=NC2(C)C)cc1
CC(C)(C)NCCN(Cc1ccc(-c2ccc(C(F)(F)F)cc2)cc1)C(=O)Cn1c(CCc2cccc(F)c2F)nc(=O)c2ccccc21
CC1(C)N=C(N)N=C(N)N1OCCNCc1ccc(Cl)cc1
Cc1ccc(C2=NNC3(S2)C(=O)Nc2ccc(C)cc23)cc1 (stereo not given)
CCc1ccc(N2C(=O)C3C(Cc4ccc(OC(C)(C)C)cc4)NC4(C(=O)N(Cc5ccccc5)c5ccc(F)cc54)C3C2=O)cc1 (stereo not given)
CCNc1cc(C(=O)N[C@@H](Cc2ccc(Cl)cc2)[C@H](O)CNC2CCCCC2)cc(N2CCCCS2(=O)=O)c1
CC(C)[C@H](NC(=O)NC1CCC(CCN2[C@@H]3CC[C@H]2CC(OC(=O)C(CO)c2ccccc2)C3)CC1)C(O)(c1ccccc1)c1ccccc1 (stereo not given in full)
CC(C)N1CCC(N(Cc2ccc(-c3ccc(C(F)(F)F)cc3)cc2)C(=O)Cn2c(CCc3cccc(F)c3F)cc(=O)c3c2CCC3)CC1
c1ccc(Nc2nc(-c3ccccn3)cs2)nc1
CCOC(=O)NC1=NC(C)(C)N(OCc2ccc(Cl)c(Cl)c2)C(N)=N1
CCn1c(SCC(=O)Nc2cc(C(F)(F)F)ccc2Cl)nc2ccccc2c1=O
COc1cc(NC(=O)/C=C/c2cccc3ccoc23)ccc1OCCN(C(C)C)C(C)C
COc1ccc(OCCCN2CCN(CC(c3ccc(F)cc3)N3CCN(C(C)C)CC3)CC2)c2ccccc12 (stereo not given)
Cc1cccc(Nc2nccc(NCC(O)c3cccc(C(F)(F)F)c3)n2)c1 (stereo not given)
Cc1cccc2[nH]c(-c3ccc(-c4ccc(NC(=O)C(=O)c5cccn5C)cc4)cc3)nc12
CC(C)NCc1ccc(-c2cccc(-c3nc4ccccc4[nH]3)c2)cc1
Cc1cccc2[nH]c(-c3ccc(-c4cccc(CN5CCN(c6ccncc6)CC5)c4)cc3)nc12
CC(C)CN1CCCN(Cc2cccc(NC(=O)c3cc4ccccc4s3)c2)CC1
Cc1cc(NCCCCCCN)nc(Nc2ccc(Cl)cc2)n1
CCCCCCCN1CC[C@@H](CCCc2ccnc3ccc(OCCCCN=C(N)NO)cc23)[C@@H](CC)C1
COc1cc(CCN(C)Cc2ccc(OC)c(OC)c2)ccc1NC(=O)c1cccc2c(=O)c3cccc(F)c3[nH]c12
COc1ccc2nccc([C@@H](O)CN3CCC(NC[C@H](Cc4ccccc4)NC(=O)OC(C)(C)C)CC3)c2c1
CC(=O)NCCNc1nccc(N2CCc3ncnc(Nc4ccc(OCc5cccc(F)c5)c(Cl)c4)c3C2)n1
Cc1cc(N)c2cc(NC(=O)CCC(=O)Nc3ccc4nc(C)cc(N)c4c3)ccc2n1
COc1cc(CNCCC(C)C)ccc1OCc1cccc(COc2ccc(CNCCC(C)C)cc2OC)c1
O=C(/C=C/c1ccc(Cl)c(Cl)c1)NCCCCCCN1CCCN(C(=O)Nc2ccc(C(F)(F)F)cc2)CC1
CN1CCN(CCCN(Cc2ccc(-c3ccc(CNCc4ccc5c(c4)OCO5)cc3)cc2)C(=O)Nc2ccccc2)CC1
O=[N+]([O-])c1cccc(Nc2nccc(-c3cnn4ncccc34)n2)c1
COc1ccc(C(=O)N[C@@H](CC(C)C)C(=O)N[C@H](/C=N/NC(=O)c2ccccc2)CCc2ccccc2)cc1OCCN1CCOCC1
CC(C)CCNCc1c(O)ccc2ccccc12
Cc1ccc(/C=C/C(=O)N2CCC(CCN3CCC(c4c[nH]c5ccccc45)CC3)CC2)cc1C
